The campaign covered roughly 300,000 compounds. About 5,400 (1.8%) were called active. Where a call stands in place of a potency, no number is given. About 28% were inconclusive and are not listed. The call rests on the fitted dose curve; tested in HEK293 cells. Only a selection was taken, and actives are over-represented in it overall.
Assay: qHTS for inhibitors of binding or entry into cells for Marburg Virus
Details: Marburg virus pseudotyped entry inhibition, cell reporter; series mostly up to 37.8 µM
With `CCOCCCN1C(=O)C2C(C(=O)Nc3ccc(OCC)cc3)C3C=CC2(O3)C1C(=O)NC1CCCCC1` (configuration not stated) the Potency was “inactive”.
For `CCCCn1c(N)c(N(CC(C)C)C(=O)c2ccc(Br)o2)c(=O)[nH]c1=O`, the Potency was “inactive”.
In the case of `COc1ccc2[nH]c3c(c2c1)CCN(C(=O)CCC1CCCC1)C3c1ccc(F)cc1` (configuration not stated), the Potency is reported as 0.631 µM (active).
In the case of `C=CCn1c(COc2cccc3cccnc23)nnc1SCC(=O)OC`, the Potency is reported as “inactive”.
For `CCOc1ccc(CCNC(=O)c2ccc3c(c2)sc2nc(-c4ccc(F)cc4)cn23)cc1OCC`, the Potency was 2.51 µM (active).
In the case of `COc1ccccc1S(=O)(=O)c1c(C)cc(C)[nH]c1=O`, the Potency is reported as “inactive”.
For `COc1ccc(OCC(=O)NNC(=O)C2CCC2)cc1`, the Potency was “inactive”.
For `CCOc1ccc(NC(=O)CN(C)C(=O)c2cccc(S(=O)(=O)N3CCCC3)c2)cc1OCC`, the Potency was “inactive”.
In the case of `COc1cc(/C=N/Nc2nc3ccccc3s2)ccc1O`, the Potency is reported as 10 µM (active).
For `O=C(Nc1cccc(S(=O)(=O)NC2=NCCC2)c1)c1ccc(F)cc1F`, the Potency was “inactive”.
For `O=C1NC(Nc2nc3ccccc3s2)(C(F)(F)F)C(=O)N1C1CCCCC1` (configuration not stated), the Potency was 6.51 µM (active).
In the case of `COc1ccc(N2CC(NS(=O)(=O)c3ccc4ccccc4c3)CC2=O)cc1` (configuration not stated), the Potency is reported as “inactive”.
With `COc1cc(/C=N/NC(=O)c2cccnc2)ccc1OC(=O)c1cccc(Br)c1` the Potency was “inactive”.
With `CC(C)(C)NCC(O)COc1cccc2[nH]c(=O)[nH]c12` (configuration not stated) the Potency was “inactive”.
In the case of `CCCOC(=O)CSC1=C(C#N)[C@H](c2ccccc2OCC)[C@H](C#N)C(=O)N1`, the Potency is reported as “inactive”.
With `O=C(CN1CCN(c2ccccc2)CC1)Nc1ccc(F)cc1` the Potency was “inactive”.
For `O=C(COc1cccnc1[N+](=O)[O-])Nc1ccc(Cl)cc1F`, the Potency was “inactive”.
In the case of `Cc1cc(S(=O)(=O)N2CCOCC2)ccc1OCC(=O)N1CCOCC1`, the Potency is reported as “inactive”.
In the case of `O=C1c2ccccc2C(=O)C1C(=O)C1CC1`, the Potency is reported as “inactive”.
With `O=C1C=C(NS(=O)(=O)c2ccccc2)C(=O)c2ccccc21` the Potency was “inactive”.
With `Oc1ccc2ccccc2c1N=Nc1nccs1` the Potency was 3.55 µM (active).
For `Cc1cc(N2CCN(c3ccccc3)CC2)nc(N2CCOCC2)n1`, the Potency was “inactive”.
With `Cc1c(C(=O)N2CCOCC2)[nH]c2ccc(OCc3ccccc3)cc12` the Potency was “inactive”.
With `Cc1ccc(CCC(=O)Nc2ncc(Cc3cc(Cl)ccc3Cl)s2)o1` the Potency was 0.651 µM (active).
For `CN(Cc1ccccc1)Cc1ccccc1F`, the Potency was “inactive”.
With `COc1cccc2cc(C(=O)NCc3ccc(C)cc3)c(=N)oc12` the Potency was “inactive”.
In the case of `COc1ccc(NC(=O)CN2C(=O)C(c3ccccc3)=NC23CCCCCC3)cc1OC`, the Potency is reported as “inactive”.
With `CC1CCCCC1NC(=O)/C(C#N)=C/C=C/c1ccccc1[N+](=O)[O-]` (configuration not stated) the Potency was 2.82 µM (active).
For `COc1ccc(CC(=O)NC(C)c2ccc(Cl)c(Cl)c2)cc1S(=O)(=O)N1CCOCC1` (configuration not stated), the Potency was “inactive”.
For `O=C(CSC(=S)N1CCOCC1)c1ccccc1`, the Potency was 7.31 µM (active).
With `CC1(C)CC(=O)c2ccc(O)cc2O1` the Potency was “inactive”.
For `CCOC(=O)C1(Cc2ccccc2C)CCCN(C(=O)c2ccc(COC)o2)C1` (configuration not stated), the Potency was “inactive”.
In the case of `S=c1[nH]nc(-c2cccnc2)n1/N=C/C(Cl)=C\c1ccccc1`, the Potency is reported as “inactive”.
With `CCOC(=O)c1cn(CC(=O)Nc2ccc(C(C)C)cc2)nn1` the Potency was “inactive”.
In the case of `COc1ccc(C(=O)Nc2ccc(S(=O)(=O)NC(C)C)cc2)cc1`, the Potency is reported as “inactive”.
With `Cc1ccc(S(=O)(=O)C(C#N)c2nc3ccccc3nc2N2CCCC2)cc1C` (configuration not stated) the Potency was “inactive”.
For `Cc1ccccc1NC(=O)Cc1nnc(SCC(=O)N2CCN(c3ccccc3)CC2)n1C`, the Potency was “inactive”.
For `COc1ccc(S(=O)(=O)N2CCN(c3cnccn3)CC2)cc1`, the Potency was “inactive”.
For `Cc1cc(Nc2ccc(Cl)cc2)nc(N2CCOCC2)n1`, the Potency was 7.94 µM (active).
With `CC(C)Nc1nnc(SC(C)C(=O)N(C)C2CCCCC2)s1` (configuration not stated) the Potency was “inactive”.
With `CN1CCN(c2ccc(NC(=O)c3cc(Cl)c4c(c3)OCCO4)cc2)CC1` the Potency was “inactive”.
For `O=C(c1ccccc1)c1ccc(OCC(O)CN2CCCC2)cc1` (configuration not stated), the Potency was “inactive”.
With `O=C(CCl)NNc1cccc(Cl)n1` the Potency was “inactive”.
In the case of `Fc1ccc(N2CCN(Cc3ccc4c(c3)OCO4)CC2)cc1`, the Potency is reported as “inactive”.
For `CCS(=O)(=O)Nc1ccc(C(=O)NCCSc2ccccc2)cc1`, the Potency was “inactive”.
With `Cc1c(CCO)c(=O)n(-c2ccccc2)n1S(=O)(=O)c1ccc(F)cc1` the Potency was “inactive”.
In the case of `Cc1cccc(C(CC(=O)NCC2(c3ccccc3)CCCC2)c2ccccc2)c1O` (configuration not stated), the Potency is reported as 10 µM (active).
With `Cc1noc(/C=C/N(C)C)c1S(=O)(=O)N1CCCC(C(=O)Nc2cccc(F)c2)C1` (configuration not stated) the Potency was “inactive”.
For `CCOc1ccc2nc(N(CCN(C)C)C(=O)c3ccc4ccccc4c3)sc2c1`, the Potency was “inactive”.
For `Cc1cc(C)c(C)c(S(=O)(=O)Nc2cccnc2)c1C`, the Potency was “inactive”.
With `O=C(NCCc1cccc(F)c1)C1CCCN(c2nc3ccccc3s2)C1` (configuration not stated) the Potency was “inactive”.
In the case of `Cc1noc(COc2ccccc2OCC(O)CNC(C)(C)C)n1` (configuration not stated), the Potency is reported as “inactive”.
In the case of `O=C(CN1C(=O)/C(=C\c2ccc(C(F)(F)F)cc2)Sc2ccccc21)NCc1ccco1`, the Potency is reported as “inactive”.
With `CC(NC(=O)COC(=O)c1ccc2ccccc2n1)c1ccccc1` (configuration not stated) the Potency was “inactive”.
In the case of `Cc1ccc(N2CC(C(=O)Nc3ccc(N(C)C)cc3)CC2=O)cc1Cl` (configuration not stated), the Potency is reported as “inactive”.
With `O=C(Cc1cccc2ccccc12)Nc1ccc2oc(-c3ccccc3)nc2c1` the Potency was “inactive”.
With `Cc1ccc(NC(=O)CSc2nc(=O)n(CCN(C)C)c3c2CCCC3)c(C)c1` the Potency was “inactive”.
For `COc1ccc(C2=NC3(CCCCC3)N(CC(=O)Nc3ccc(C(C)C)cc3)C2=O)cc1`, the Potency was 11.2 µM (active).
In the case of `Oc1cccc(CCc2ccccn2)c1`, the Potency is reported as “inactive”.
In the case of `CN1C(CC(=O)Nc2ccc(Br)cc2)c2ccccc2CC1(C)C` (configuration not stated), the Potency is reported as 11.2 µM (active).
In the case of `O=C(COc1ccccc1F)NNC(=O)c1ccc(N2CCCCC2)c([N+](=O)[O-])c1`, the Potency is reported as “inactive”.
With `CCOc1ccc(CCNC(=O)COC(=O)C2CCN(S(=O)(=O)c3ccccc3)CC2)cc1OCC` the Potency was “inactive”.
For `O=C(CCn1nnnc1CN1CCOCC1)N1CCC(c2ccccc2Cl)C1` (configuration not stated), the Potency was “inactive”.
For `CCS(=O)(=O)Nc1ccc(C2=NN(S(=O)(=O)c3ccc(F)cc3)C(c3ccco3)C2)cc1` (configuration not stated), the Potency was 18.3 µM (active).
In the case of `CC1CCCCC12NC(=O)N(CC(=O)OCc1c(F)cccc1Cl)C2=O` (configuration not stated), the Potency is reported as “inactive”.
In the case of `CC1CC(C)CN(CC(=O)Nc2ccc(S(N)(=O)=O)cc2)C1` (configuration not stated), the Potency is reported as “inactive”.
For `CCn1c(C(O)c2cc(OC)ccc2OC)nc2ccccc21` (configuration not stated), the Potency was “inactive”.
For `Cc1ccc2nc(SCC(=O)N3CCN(c4ccccc4)CC3)nc(=O)n2c1`, the Potency was “inactive”.
For `CCOC(=O)C1=C(c2ccccc2)Nc2ncnn2C1c1ccc(Cl)cc1` (configuration not stated), the Potency was “inactive”.
With `CC(=O)Oc1ccccc1[C@@H]1OC(=O)c2ccccc2N1C(C)=O` the Potency was “inactive”.
With `CCCCNC1(C#N)CCN(Cc2ccccc2)CC1` the Potency was “inactive”.
With `O=C(CCc1ccc(S(=O)(=O)N2CCOCC2)cc1)Nc1ccc2ccccc2c1` the Potency was “inactive”.
With `CCc1ccc(NC(=O)C(=O)NNC(=O)c2cccs2)cc1` the Potency was “inactive”.
For `O=S(=O)(Nc1ccc2nc(N3CCOCC3)sc2c1)c1ccccc1`, the Potency was “inactive”.
For `CCOc1ccc(S(=O)(=O)Nc2ccc(S(=O)(=O)Nc3cc(OC)ccc3OC)cc2)cc1`, the Potency was “inactive”.
With `Cc1ccccc1N/N=C/c1ccc(N2CCOCC2)cc1` the Potency was “inactive”.
For `Cn1c(SCC(=O)Nc2cccc(NC(=O)c3cccs3)c2)nnc1-c1ccncc1`, the Potency was 12.6 µM (active).
In the case of `O=C(O)c1ccc(/C=N/Nc2nc(N3CCCCC3)nc(N3CCCCC3)n2)cc1`, the Potency is reported as “inactive”.
With `CCOc1ccc(-c2nnc(-c3ccco3)o2)cc1` the Potency was 6.51 µM (active).
In the case of `CC1CCCN(CCOCCOc2ccccc2-c2ccccc2)C1` (configuration not stated), the Potency is reported as 11.2 µM (active).
In the case of `Cn1c(N)c(C(=O)COC(=O)/C=C/c2cccc(C(F)(F)F)c2)c(=O)n(C)c1=O`, the Potency is reported as “inactive”.
For `OC(COCCC12CC3CC(CC(C3)C1)C2)CN1CCCCC1` (configuration not stated), the Potency was 2.91 µM (active).
In the case of `Cc1oc2ccc(O)c(CN3CCOCC3)c2c1C(=O)Nc1cccc(Cl)c1C`, the Potency is reported as “inactive”.
For `CCOc1ccc(CN2CCN(Cc3ccc4cc(F)ccc4n3)CC2CCO)cc1` (configuration not stated), the Potency was 10 µM (active).
For `CCc1cc(C(=O)c2ccc(OC)cc2)c(NC(=O)CN2CCN(C)CC2)s1`, the Potency was 3.55 µM (active).
With `Cc1cccc(C(=O)N[C@H](C(=O)NCc2cccs2)C(C)C)c1` the Potency was “inactive”.
In the case of `O=c1c2ccccc2ncn1CCc1ccncc1`, the Potency is reported as “inactive”.
For `CCCC(=O)Nc1ccc(C(=O)N/N=C/c2ccc[nH]2)cc1`, the Potency was 7.08 µM (active).
With `CC(NC(=O)c1ccccc1)C(=O)OCC(=O)Nc1cccc(S(=O)(=O)N2CCCC2)c1` (configuration not stated) the Potency was “inactive”.
With `Cc1ccc(Oc2cnn(-c3ccccc3)c(=O)c2Br)cc1` the Potency was “inactive”.
For `COC(=O)CN(C(=S)Nc1ccc(Cl)cc1)C1CC(=O)N(c2ccc(OC)cc2)C1=O` (configuration not stated), the Potency was “inactive”.
With `CC(C)OC(=O)c1ccc(NCc2cc(O)ccc2O)cc1Cl` the Potency was 2.24 µM (active).
For `CCN(CCCNC(=O)CSc1cc(=O)n(C)c2cc(Cl)ccc12)c1cccc(C)c1`, the Potency was “inactive”.
For `C=CCNc1ncnc2ccc(Br)cc12`, the Potency was “inactive”.
For `Cc1ccc(OCc2cc(C(=O)N(C)CCn3ccnc3C)no2)cc1C`, the Potency was “inactive”.
With `O=C1NC(=O)C(CCc2ccccc2)(c2ccccc2)N1` (configuration not stated) the Potency was “inactive”.
For `O=c1nc(NO)ccn1C1CCCO1` (configuration not stated), the Potency was “inactive”.
For `Fc1ccc([C@H]2C3=C(Nc4ncnn42)c2ccccc2O[C@H]3c2ccncc2)cc1`, the Potency was “inactive”.
In the case of `Cc1ccccc1N(C(=O)CNC(=O)c1cccs1)C(C(=O)NC1CCCC1)c1ccncc1` (configuration not stated), the Potency is reported as “inactive”.
With `COc1cccc(/C=N\NC(=O)C2=NNC(=O)C2C)c1O` (configuration not stated) the Potency was “inactive”.
In the case of `CN1c2ccc(C=O)c3c(C=O)ccc(c23)N(C)C1(C)C`, the Potency is reported as 10 µM (active).
For `CC(=O)Nc1ccc(S(=O)(=O)Nc2cc(C)cn(Cc3ccc(C)cc3)c2=O)cc1`, the Potency was “inactive”.
Potency means the concentration at half of the fitted maximal effect.
